Drawing on PubChem BioAssay (NCI), this text covers growth for four compounds.

SMILES strings stand for the structures. Compounds without any hit were thinned out: in the full panel of roughly 83,000, 20% have a hit.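 Step 1: grow cells in 96-well plates. Step 2: add test compound at a single concentration. Step 3: incubate 48 h. Step 4: record percent growth.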 Values without a mark were called inactive. Activity calls are given as the source filed them. The calls were made as follows: active = growth percent below 10; inactive = the rest.

For this assay, the system named is MDA-MB-468 breast. In words: NCI-60 one-dose screen, 48 h (100 = growth as untreated, 0 = no growth, -100 = all killed). The following applies: 10 µM unless noted.
With `NN1CCOC(c2ccccc2)C1` (centres undefined), the growth is 113%. As for `COc1cccc(Cc2nn3cc(-c4ccccc4)nc3s2)c1`, the growth was 92.1%. In the case of `c1ccc2[nH]c(-c3ccc(Nc4nc(N5CCCC5)nc5[nH]ncc45)cc3)nc2c1` it was -38.5% (active); in that of `O=C1OC(C(Cl)(Cl)Cl)OC1C(Cl)(Cl)Cl` (centres undefined), 109%.
